This passage reports composite z-score and z-score results from PubChem BioAssay.

Test [1] is described as follows: small molecules captured by biotinylated probe aFSTL3 – biochemical, small-molecule microarray, fluorescence 635/667, stem cell growth factor project, primary screen (AID 1064).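 Note: measures binding of the biotinylated anti-FSTL3 antibody to printed compounds.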 Conditions: higher = more signal.
Test [2] in a line: binders from COS7 lysate, DM2A8 probe, primary screen, torsin A project, cell lysate, small-molecule microarray, fluorescence 635/667 (AID 1065). Conditions: higher = more signal, COS7 lysate expressing mutant human TOR1A.
The nature of test [3]: small molecules captured by biotinylated probe aFGF2 – biochemical, small-molecule microarray, fluorescence 635/667, stem cell growth factor project, primary screen (AID 1067).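 Note: measures binding of biotinylated aFGF2 protein to printed compounds on slides; z-score merges feature fluorescence and signal-to-noise across triplicate slides.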 Conditions: higher = more signal.
A short description of test [4]: small molecules captured by biotinylated probe aFGF10 – biochemical, small-molecule microarray, fluorescence 635/667, stem cell growth factor project, primary screen (AID 1071).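 Note: score merges 667 nm spot intensity and signal to noise from triplicate slides.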 The note with it: higher = more signal.
Test [5] concerns the target Neurogenic locus notch homolog protein 2 (Homo sapiens) (UniProt Q04721). Description: small molecules binding Notch2 protein – biochemical, small-molecule microarray, 635 nm fluorescence, stem cell growth factors, primary screen (AID 1073). Conditions: higher = more signal.
The target of test [6] is Pro-neuregulin-1, membrane-bound isoform (Homo sapiens) (UniProt Q02297). Description: small molecules binding neuregulin-1 protein – biochemical, small-molecule microarray, fluorescence 635/667, psychiatric disease protein project, primary screen (AID 1075).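 Note: score combines 667 nm spot fluorescence with signal to noise.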 The note with it: NRG1 binding, 635 nm fluorescence, higher = more signal.
Test [7] concerns Neuregulin-1 EGF-like domain. Description: small molecules binding NRG1 EGF domain – biochemical, small-molecule microarray, 635 nm fluorescence, primary screen (AID 1081).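 Note: binding of the protein to compounds printed on small-molecule microarray slides.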 Conditions: higher = more signal.
The nature of test [8]: FRG1 expression reporter modulators in myotubes – cell-based, C2C12 myotubes, firefly/Renilla luciferase, luminescence, FRG1 inhibition for FSHD, primary screen (AID 1084). Conditions: FRG1 promoter luciferase, higher = more signal, called active from +8 up or from −8 down.
Test [9] is described as follows: small molecules captured by biotinylated probe aFST – biochemical, small-molecule microarray, fluorescence 635/667, stem cell growth factor project, primary screen (AID 1086).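 Note: score merges 667 nm fluorescence with signal-to-noise of each printed compound spot.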 Conditions: higher = more signal.
A short description of test [10]: binders of probe aHhip on microarray, primary screen, stem cell growth factor project, biochemical, small-molecule microarray, fluorescence 635/667 (AID 1087).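 Note: score merges spot fluorescence at 667nm with spot signal to noise ratio.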 Conditions: higher = more signal.
Test [11] deals with PRMT1 (protein arginine N-methyltransferase 1). Description: small molecules binding arginine methyltransferase PRMT1 – biochemical, small-molecule microarray, 635 nm fluorescence, primary screen (AID 1088).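 Note: binding of Prmt1 protein to compounds spotted on small-molecule microarray slides.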 Conditions: higher = more signal.
The nature of test [12]: growth effects on S. cerevisiae YJM789 – YJM789 clinical isolate, OD600, 24 h, basal, primary screen (AID 1089).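 Note: growth of clinical yeast isolate S. cerevisiae YJM 789 seeded 1000 cells per well; test concentration not given here.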 Conditions: higher = more signal, called active from +8 up or from −8 down.
Test [13] is described as follows: S. pombe growth modifiers, basal conditions – strain 972, OD600, 24 h, no modulator, primary screen (AID 1090).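 Note: basal condition with compound alone and no growth modifier present; test concentration not given here.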 The note with it: S. pombe 972 growth, higher = more signal, called active from +8 up or from −8 down.
Test [14] in a line: budding yeast growth modifiers under rapamycin – strain BY4716, OD600, 96 h, primary screen (AID 1091). Note: test concentration not given here. The note with it: S. cerevisiae BY4716 + rapamycin, higher = more signal, called active from +8 up or from −8 down.
The target in test [15] is Torsin-1A-interacting protein 2 (Homo sapiens) (UniProt Q8NFQ8). Description: small molecules binding lysate-expressed LULL1 – cell lysate, human LULL1 lysate, 635/667 nm fluorescence, primary screen (AID 1092).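 Note: probe is lysate of COS7 cells overexpressing human LULL1; score merges per-feature 667 nm fluorescence with signal-to-noise.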 The note with it: small-molecule microarray, hLULL1 lysate binding, 635 nm fluorescence; higher = more signal.
Test [16] in a line: optical density change of DRC41 E. coli – strain DRC41, OD650, 24 h, E. coli filamentation project, primary screen (AID 1093).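 Note: MC1000 strain lacking acrAB efflux and sulA so SOS filamentation is blocked; test concentration not given here.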 Conditions: E. coli DRC41 growth, higher = more signal, called active from +8 up or from −8 down.
The nature of test [17]: probe aLefty2 binding to arrayed compounds – biochemical, biotinylated probe, 635/667 nm fluorescence, primary screen (AID 1094).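 Note: score merges spot fluorescence near 667 nm with spot signal-to-noise ratio.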 Conditions: small-molecule microarray, higher = more signal.
In test [18] the test system is Noggin (protein binding on small-molecule microarray). Nature of the test: small molecules binding Noggin protein – biochemical, 635/667 nm fluorescence, primary screen (AID 1095).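 Note: score merges 667 nm feature fluorescence with signal to noise over triplicate slides.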 Conditions: 635 nm fluorescence, higher = more signal.
The target in test [19] is Neurogenic locus notch homolog protein 3 (Homo sapiens) (UniProt Q9UM47). Description: small molecules binding NOTCH3 protein – biochemical, 635/667 nm fluorescence, primary screen (AID 1096). Conditions: small-molecule microarray, 635 nm fluorescence, higher = more signal.
Test [20] in a line: probe aEGFR binding to arrayed compounds – biochemical, biotinylated probe, 635/667 nm fluorescence, primary screen (AID 1097).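 Note: probe is a biotinylated anti-EGFR antibody binding compounds printed on slides; score combines fluorescence near 667 nm and signal to noise of each spot.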 The note with it: small-molecule microarray, higher = more signal.

Structures are written as SMILES. Activity calls are given as the source filed them.

Chain of Pro-neuregulin-1, membrane-bound isoform (Homo sapiens) (Q02297 whole entry, looked up, the tested form may be a part, canonical isoform): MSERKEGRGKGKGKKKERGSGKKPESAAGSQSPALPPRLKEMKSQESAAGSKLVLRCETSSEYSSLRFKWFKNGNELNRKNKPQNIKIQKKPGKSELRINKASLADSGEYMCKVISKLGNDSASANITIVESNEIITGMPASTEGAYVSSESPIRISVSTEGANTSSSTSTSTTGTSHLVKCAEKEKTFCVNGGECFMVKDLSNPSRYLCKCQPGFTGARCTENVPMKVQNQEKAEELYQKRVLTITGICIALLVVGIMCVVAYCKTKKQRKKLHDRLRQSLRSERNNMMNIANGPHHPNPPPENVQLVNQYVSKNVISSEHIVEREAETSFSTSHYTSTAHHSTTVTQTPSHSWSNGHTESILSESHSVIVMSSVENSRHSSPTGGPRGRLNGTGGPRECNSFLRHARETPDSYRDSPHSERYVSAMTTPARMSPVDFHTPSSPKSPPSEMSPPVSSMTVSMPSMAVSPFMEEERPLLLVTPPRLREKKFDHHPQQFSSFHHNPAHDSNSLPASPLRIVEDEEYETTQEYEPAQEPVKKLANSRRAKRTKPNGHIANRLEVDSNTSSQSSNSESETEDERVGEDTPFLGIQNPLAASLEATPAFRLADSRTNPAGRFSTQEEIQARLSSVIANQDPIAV
Chain of Neurogenic locus notch homolog protein 3 (Homo sapiens) (Q9UM47 whole entry, looked up): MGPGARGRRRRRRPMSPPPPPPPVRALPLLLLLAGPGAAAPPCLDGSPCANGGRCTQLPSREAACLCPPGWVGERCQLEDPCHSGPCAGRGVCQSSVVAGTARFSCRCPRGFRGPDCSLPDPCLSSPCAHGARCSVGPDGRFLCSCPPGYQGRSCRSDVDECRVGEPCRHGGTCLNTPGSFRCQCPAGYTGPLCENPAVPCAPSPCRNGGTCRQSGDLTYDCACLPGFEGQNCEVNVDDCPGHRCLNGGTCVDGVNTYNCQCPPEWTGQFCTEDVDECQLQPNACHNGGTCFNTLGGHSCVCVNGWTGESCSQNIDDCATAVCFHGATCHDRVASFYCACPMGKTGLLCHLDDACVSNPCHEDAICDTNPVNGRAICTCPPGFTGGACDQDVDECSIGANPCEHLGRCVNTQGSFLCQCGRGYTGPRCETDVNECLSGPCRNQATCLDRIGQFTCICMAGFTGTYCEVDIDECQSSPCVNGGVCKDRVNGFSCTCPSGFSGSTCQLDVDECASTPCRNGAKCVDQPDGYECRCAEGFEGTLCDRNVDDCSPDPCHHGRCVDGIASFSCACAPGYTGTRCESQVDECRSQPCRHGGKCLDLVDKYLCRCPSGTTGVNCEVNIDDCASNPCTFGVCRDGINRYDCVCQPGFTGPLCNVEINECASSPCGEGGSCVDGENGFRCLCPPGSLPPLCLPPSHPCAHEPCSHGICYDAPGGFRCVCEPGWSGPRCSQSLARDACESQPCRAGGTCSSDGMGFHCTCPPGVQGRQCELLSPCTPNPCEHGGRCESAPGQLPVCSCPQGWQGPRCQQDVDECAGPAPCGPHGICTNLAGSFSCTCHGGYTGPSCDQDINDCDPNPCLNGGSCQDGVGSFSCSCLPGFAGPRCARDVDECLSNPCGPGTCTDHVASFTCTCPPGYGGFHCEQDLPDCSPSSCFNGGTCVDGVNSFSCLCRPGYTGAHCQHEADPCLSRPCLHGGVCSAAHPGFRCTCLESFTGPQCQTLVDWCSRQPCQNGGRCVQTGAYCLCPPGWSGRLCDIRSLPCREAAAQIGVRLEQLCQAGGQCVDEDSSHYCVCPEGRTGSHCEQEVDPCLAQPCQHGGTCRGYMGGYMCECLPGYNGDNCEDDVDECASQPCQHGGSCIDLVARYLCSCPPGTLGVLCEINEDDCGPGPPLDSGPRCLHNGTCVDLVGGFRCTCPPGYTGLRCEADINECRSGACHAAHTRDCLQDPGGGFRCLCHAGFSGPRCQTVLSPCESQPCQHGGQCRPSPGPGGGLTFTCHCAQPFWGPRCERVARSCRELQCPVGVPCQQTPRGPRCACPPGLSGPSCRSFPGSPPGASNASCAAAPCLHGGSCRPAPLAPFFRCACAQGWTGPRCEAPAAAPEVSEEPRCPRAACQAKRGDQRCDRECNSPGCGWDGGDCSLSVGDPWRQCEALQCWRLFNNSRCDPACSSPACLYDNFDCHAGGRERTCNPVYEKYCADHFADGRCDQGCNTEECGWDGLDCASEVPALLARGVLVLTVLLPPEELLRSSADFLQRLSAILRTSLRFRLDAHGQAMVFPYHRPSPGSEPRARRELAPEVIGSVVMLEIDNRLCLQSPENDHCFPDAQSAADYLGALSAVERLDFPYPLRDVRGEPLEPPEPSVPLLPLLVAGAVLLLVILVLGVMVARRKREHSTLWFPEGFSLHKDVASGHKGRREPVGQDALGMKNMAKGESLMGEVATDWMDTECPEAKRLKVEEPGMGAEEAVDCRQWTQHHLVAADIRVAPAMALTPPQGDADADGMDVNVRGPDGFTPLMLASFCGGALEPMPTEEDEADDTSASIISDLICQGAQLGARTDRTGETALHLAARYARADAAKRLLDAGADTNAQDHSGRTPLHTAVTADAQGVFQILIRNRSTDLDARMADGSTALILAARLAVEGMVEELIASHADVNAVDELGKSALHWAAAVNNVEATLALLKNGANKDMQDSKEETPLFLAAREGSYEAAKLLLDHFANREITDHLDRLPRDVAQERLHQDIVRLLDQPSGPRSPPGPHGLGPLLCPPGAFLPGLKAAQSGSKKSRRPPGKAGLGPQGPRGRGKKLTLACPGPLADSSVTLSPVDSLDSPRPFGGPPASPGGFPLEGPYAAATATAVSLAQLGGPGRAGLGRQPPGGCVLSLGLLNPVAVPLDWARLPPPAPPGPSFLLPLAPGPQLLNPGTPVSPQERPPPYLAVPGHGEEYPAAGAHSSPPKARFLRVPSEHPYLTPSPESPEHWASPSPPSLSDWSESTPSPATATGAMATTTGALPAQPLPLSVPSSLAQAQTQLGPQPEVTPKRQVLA
Chain of Torsin-1A-interacting protein 2 (Homo sapiens) (Q8NFQ8 whole entry, looked up): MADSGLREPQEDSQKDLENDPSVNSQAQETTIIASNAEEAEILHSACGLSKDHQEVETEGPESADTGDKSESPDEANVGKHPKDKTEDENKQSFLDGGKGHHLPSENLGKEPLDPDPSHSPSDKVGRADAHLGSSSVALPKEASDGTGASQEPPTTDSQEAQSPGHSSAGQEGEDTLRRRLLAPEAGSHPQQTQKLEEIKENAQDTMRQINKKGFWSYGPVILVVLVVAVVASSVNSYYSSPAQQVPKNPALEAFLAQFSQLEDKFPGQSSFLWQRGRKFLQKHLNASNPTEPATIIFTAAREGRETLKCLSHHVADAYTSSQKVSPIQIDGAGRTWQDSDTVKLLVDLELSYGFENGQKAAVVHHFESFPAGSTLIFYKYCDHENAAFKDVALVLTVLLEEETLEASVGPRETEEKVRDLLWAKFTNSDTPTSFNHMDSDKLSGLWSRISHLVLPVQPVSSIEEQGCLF

`CC(C)[Si]1(C(C)C)OCc2cc(C3CC3)nc(-c3ccccc3)c21`: the composite z-score in test [1] is 0.322; in test [2], 0.598; in test [3], -0.119; in [4], -1.2; in test [5], -1.27; in test [6] it was -0.291. The composite z-score in [7] was -0.531; in test [9], -0.135; in [10] it was -0.261; in [11] it was 0.168; in test [15], -0.431; in [17], -0.142. The composite z-score in test [18] is -0.246; in [19], -0.802; in test [20], -0.216. The z-score was -1.03 (inactive) in test [8]; -0.604 (inactive) in test [12]; -3.7 (inactive) in test [13]; -1.39 (inactive) in test [14]; 2.13 (inactive) in test [16].

As for `C=CCC1=C[C@H]2[C@H]([C@@H]3C=C[C@]2(CC=C)C(=O)[C@]32CO2)[C@@]2(CO2)C1=O`, the composite z-score in test [1] was 0.076; in test [2] it was 1.28; in test [3] it was -0.034; in test [4], 0.612; in [5], 0.333; in test [6] it was -0.35. In addition, the composite z-score in [7] is 0.319; in test [9] it was 0.501; in test [10], 0.0542; in [11], 0.388; in [15], 0.756; in test [17], 0.233. Besides, the results for the composite z-score in test [18], in test [19] and in test [20] were 1.65, 0.183 and 0.148, respectively. The z-score in [8] is -1.52 (inactive); in test [12], 0.683 (inactive); in test [13], -21.2 (active); in test [14] it was -4.1 (inactive); in test [16], 2.54 (inactive).

For `CO[C@H]1O[C@H](CO)[C@@H](OC(=O)Nc2ccccc2)[C@H](OC(=O)Nc2ccc3c(c2)OCO3)[C@@H]1OC(=O)Nc1ccc2c(c1)OCO2`, the composite z-score in [1] was 0.304; in test [2], 1.66; in [3] it was -0.0784; in test [4], 0.158; in test [5], 0.288; in [6] it was 1.77. Also, the composite z-score in [7] is 1.29; in test [9] it was 0.474; in [10], -0.191; in [11] it was 1.53; in test [15], 2.62; in [17] it was -0.0591. Also, the composite z-score in test [18] was -0.0087; in test [19], 0.845; in [20], -0.117. In addition, the z-score in test [8] is 2.25 (inactive); in [12], 0.058 (inactive); in [13] it was -0.1 (inactive); in [14], 3.14 (inactive); in test [16], 1.67 (inactive).

For `CC(C)(C)OC(=O)CC[C@]1(C(=O)NCCN2CCOCC2)N=C(c2ccc(OCCCO)cc2)O[C@H]1c1ccccc1CN=[N+]=[N-]`, the composite z-score in test [1] was 0.182; in test [2], 1.16; in test [3] it was 0.0402; in test [4] it was 0.07; in test [5] it was 1.24; in test [6] it was 1.73. Further, the composite z-score in [7] is 1.42; in [9], 0.278; in test [10], -0.0672; in [11], 0.82; in test [15], 3.06; in [17] it was -0.0384. The composite z-score is -0.541 in test [18], 0.343 in [19] and 0.0074 in test [20]. The z-score in test [8] was 2.72 (inactive); in test [12] it was -1.29 (inactive); in [13], -0.981 (inactive); in [14], -1.35 (inactive); in [16], 1.71 (inactive).

On to `CC(C)NC(=O)[C@@]1(Cc2ccccc2I)c2ccccc2C(=O)N(C2CCCCC2)[C@H]1c1ccc(CO)cc1`, for which the composite z-score in test [1] is -0.107; in test [2], 0.072; in [3] it was 0.0402; in test [4] it was 0.87; in test [5] it was 1.18; in test [6], 1.86. For the same compound, the composite z-score in test [7] is 1.38; in [9] it was 1.38; in test [10], 0.0505; in test [11], 1.53; in test [15], 3.4; in [17], 0.261. In addition, the composite z-score is 0.128 in test [18], 1.14 in test [19] and 0.0861 in test [20]. The z-score in test [8] was -2.62 (inactive); in [12], 0.401 (inactive); in [13] it was -2.09 (inactive); in test [14], -1.03 (inactive); in test [16], -0.432 (inactive).
